Experimental data as given in the supplement of paper PMC6555819.

Columns and labels:
Test in all cases: PBM binding z-score (relative to random genomic background probes); higher = stronger binding; sequences stand for … in GC…GCGATTGACAGCGTAGAATGAAGG
[1] = system: PPARg:RXRa DBDmut IVT, anti-RXR (DBD mutation: RXRa K156A/R161A, NR concentration 270 nM, RXRa partner concentration 90 nM)
Summary of the method: (§1)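 Regression normalization was applied to scanned fluorescence from custom Agilent 4×180K protein-binding microarrays. Before scanning, arrays were incubated 1 h with ligand-free nuclear receptor dimers, and binding was detected with antibodies against each partner (one per run). Binding z-scores use the random background probes as reference.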

[2] = system: PPARg:RXRa IVT, anti-PPARg (NR concentration 270 nM, RXRa partner concentration 90 nM)
Summary of the method: as §1

[3] = system: PPARg DBDmut:RXRa IVT, anti-PPARg (DBD mutation: PPARg1 K132A/R137A, NR concentration 270 nM, RXRa partner concentration 90 nM)
Summary of the method: as §1

[4] = system: PPARg DBDmut IVT, anti-PPARg (DBD mutation: PPARg1 K132A/R137A, NR concentration 270 nM)
Summary of the method: as §1

[5] = system: PPARg homodimer (NR concentration 180 nM)
Summary of the method: as §1

[6] = system: PXR:RXRa (NR concentration 270 nM, RXRa partner concentration 90 nM)
Summary of the method: as §1

[7] = system: PXR homodimer (NR concentration 270 nM)
Summary of the method: as §1

[8] = system: RARa:RXR (NR concentration 270 nM, RXRa partner concentration 90 nM)
Summary of the method: as §1

[9] = system: RARa homodimer (NR concentration 270 nM)
Summary of the method: as §1

[10] = system: RARb:RXRa (NR concentration 270 nM, RXRa partner concentration 90 nM)
Summary of the method: as §1

Row | Sequence | PBM binding z-score [1] | PBM binding z-score [2] | PBM binding z-score [3] | PBM binding z-score [4] | PBM binding z-score [5] | PBM binding z-score [6] | PBM binding z-score [7] | PBM binding z-score [8] | PBM binding z-score [9] | PBM binding z-score [10]
1 | TCGAGTAGGTTACCAATGGGGCATTCAGCTTTCT | 3.39 | 2.58 | -0.0498 | -0.456 | -0.375 | 0.171 | -0.622 | 0.273 | -0.0206 | 0.992
2 | ATATGAAGGTTAGCTGGGGTCATTCAGACTAGGC | 1.16 | 2.19 | 0.859 | 1.21 | 2.53 | 6.56 | 5 | 5.87 | 1.42 | 3.55
3 | TCATGTAGGTAAACAGGTGAAAGTCCGTAAGTTA | 4.93 | 5.27 | 0.599 | 0.663 | 1.08 | 0.463 | 0.296 | 0.664 | 0.834 | 0.451
4 | CCTGCTAAGTCATGGTCAGCTAATCTACAGTATG | 0.985 | -0.177 | -0.766 | -0.271 | 0.146 | -0.158 | -0.39 | -0.0535 | -0.167 | 0.586
5 | ATCGAAAGGTCGAGATGAGTATAGAGAAAGGGAA | -0.278 | 1.33 | 1.47 | 1.2 | 1.05 | 2.02 | 0.117 | 2.52 | 0.436 | 3.66
6 | TCTAGCAGGCCAGAGGGTCACGCAAGAGGTACGG | 0.77 | 1.31 | -0.82 | -1.03 | 0.618 | 2.62 | -0.51 | 3.55 | -0.463 | 2.84
7 | TCTATTATTTGAAGGGCAACCGACGAGTCCGTTT | 2.78 | 0.734 | 0.771 | 1.44 | 2.12 | 1.23 | 1.48 | 0.961 | 3.23 | 1.56
8 | ACAGACAGGTGATTGAAGGTAACTCAGCTGGACG | 0.234 | 0.403 | -0.375 | -0.0689 | 0.449 | -0.285 | -0.239 | 0.452 | -0.476 | 0.303
9 | GCTCGGAGGACAAGGTTAGAGCTTTGTCCGTAGA | -0.578 | -0.435 | -1.46 | -0.888 | -0.772 | -0.186 | -0.847 | -0.266 | -1.1 | 1.45
10 | TAGCCTAGGTCATGCCGGCCAGTATAGTGTCGGC | 1.13 | 2.47 | -0.929 | -0.11 | 0.237 | 0.798 | -0.486 | 1.77 | -0.917 | 3.48
11 | TCTAGTTGGTCAAAGGTCCCACACTCGAAATGCG | 2.94 | 3.27 | 0.799 | 1.15 | 1.16 | 0.98 | -0.0577 | 1.49 | 1.06 | 1.67
12 | CCTCGTTGGTCAGGAGGTCACACACCGGATATGA | 0.408 | 2.72 | 0.14 | 0.13 | 3.05 | 4.26 | 0.821 | 4.73 | 1.57 | 3.75
13 | CGTCCAAGGTCAGAGCGGTCAGTGAATGCCGAGT | 2.63 | 2.2 | -0.349 | 0.202 | 2.18 | 3.25 | 2.78 | 3.14 | 0.595 | 4.58
14 | ATCACTAGGTAACAAGTTCAGTGAAAGAGAGGAC | 5 | 4.3 | 1.27 | 0.914 | 1.31 | 1.95 | 2.35 | 0.935 | 1.41 | 1.8
15 | CGAACTAGGTCAGAACAGGATAGTGAAGGATGAT | 7.17 | 7.33 | 2.09 | 2.21 | 1.07 | 0.283 | 0.0335 | 1.12 | 0.743 | 2.97
16 | TCATATAGGTAAAAGCTAGGTGAAAGTCCGATCT | 3.84 | 2.83 | 1.06 | 1.08 | 0.659 | 0.255 | 0.0441 | 1.01 | 0.436 | 0.407
17 | CGTCCAAGGTCAGCAGGTCAGTTAAAGCGACGTG | 3.4 | 3.71 | -0.851 | -0.676 | 3.29 | 3.76 | 0.476 | 4.7 | 1.05 | 5.53
18 | ACTAGCAGGCCACGTTTGGGTCACTCAAACAAAG | 1.75 | 1.88 | -0.646 | -0.408 | 0.639 | 0.56 | -0.664 | 1.3 | -0.197 | 1.58
19 | TGCATGAGGTTAAAGATCAGGGAACGTGGCGTCG | 0.0827 | 1.55 | 0.0491 | 0.396 | 1.07 | 2.23 | 0.0644 | 2.93 | 0.611 | 2.23
20 | GATACAGGGTCAAGGCCAGAGTGCGCGTATTGAT | 2.75 | 4.1 | 0.884 | 0.0154 | 3.05 | 3.92 | 0.307 | 4.99 | 1.02 | 4.28
21 | CCTACTGGGCCATCCGGTCATTGATATCAACGTT | 3.87 | 4.21 | -0.352 | -0.431 | 0.811 | -0.0327 | -0.0108 | 0.187 | -0.315 | 1.42
22 | CCTTACGGCTCACTCCAGGTTATAGCATCGGAGT | 0.594 | -0.0865 | -0.339 | -0.313 | 0.301 | -0.0761 | 0.257 | 0.372 | 0.095 | 0.00286
23 | TCAGACAGGTGAAGTTAACTCAGGTACGCAGTCG | 2.34 | 0.646 | 0.282 | -0.426 | 0.226 | 0.543 | 0.31 | 0.876 | 0.495 | 1.03
24 | ACAGACAGGTGAGTGAAGGTTACTCAGCTGGACG | 0.352 | 1.16 | 0.332 | 0.037 | 0.138 | 0.646 | -0.03 | 0.952 | 0.201 | 1.15
25 | CCTCGGAGGACAACAGGAGGTCAGAGCGGCCAGA | 0.0202 | 0.396 | -0.758 | -1.19 | 1.8 | 2.31 | 0.892 | 2.47 | 0.103 | 3
